Data on 99 molecules can be found in PubChem BioAssay AID1209 (Sanford-Burnham Center for Chemical Genomics, 2008).

Among all 190,000 compounds or so, about 810 (0.43%) were called active. Only a selection was taken, and actives are over-represented in it overall. Values without a mark were called inactive. Rule as the data show it: active = inhibition above about 50%; inactive = the rest.

For the assay, the target named is Mannose-6-phosphate isomerase (Homo sapiens) (UniProt P34949). Put plainly: MPI enzyme activity inhibition – biochemical, fluorescence intensity, coupled assay, primary screen (AID 1209).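 Also: plate controls were DMSO vehicle for no effect and wells lacking substrate for full effect.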 The following applies: purified PMI enzyme, at 20 µM, stronger effect = higher value.
Sequence of Mannose-6-phosphate isomerase (Homo sapiens) (P34949 whole entry, looked up): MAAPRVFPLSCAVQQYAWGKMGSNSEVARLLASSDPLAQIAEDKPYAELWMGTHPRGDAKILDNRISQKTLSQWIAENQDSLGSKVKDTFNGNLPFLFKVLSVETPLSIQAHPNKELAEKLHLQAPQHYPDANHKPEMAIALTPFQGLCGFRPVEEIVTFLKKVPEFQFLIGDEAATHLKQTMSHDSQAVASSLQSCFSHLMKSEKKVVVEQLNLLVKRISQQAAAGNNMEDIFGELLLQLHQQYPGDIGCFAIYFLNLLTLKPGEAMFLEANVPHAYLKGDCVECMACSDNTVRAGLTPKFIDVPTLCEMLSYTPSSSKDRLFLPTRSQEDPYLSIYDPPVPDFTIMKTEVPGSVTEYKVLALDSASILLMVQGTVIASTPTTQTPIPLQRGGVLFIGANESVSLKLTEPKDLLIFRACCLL
Regarding `Oc1ccc(/C=N/NP(=S)(c2ccccc2)c2ccccc2)c(O)c1O`, the inhibition (in general, the change of the read-out against control, counted positive when it falls) was 62.4% (active).
In the case of `CCn1c(=O)n(CC)c2cc([N+](=O)[O-])c(N3CCNCC3)cc21` it was 0.8%; in that of `Cc1ccc2c(c1)=C/C(=C\c1c(O)[nH]c(=O)[nH]c1=O)C(=O)N=2`, 65% (active); in that of `CN(C)c1ccc([P+](=O)c2ccc(N(C)C)cc2)cc1`, 10.8%.
With `CCOCCCNC(=O)CN1C2CCC1CC(O)(c1ccc(OC)cc1)C2` (centres undefined), the inhibition is 15%.
As to `O=C(O)CCn1cc(C=C2C(=O)NC(=O)NC2=O)c(-c2cc3ccccc3oc2=O)n1`, the inhibition was -3.7%.
For `COc1ccc(N/N=C/c2c(O)n(-c3cccc(C)c3)c(=O)[nH]c2=O)cc1`, the inhibition was -72.8%.
In the case of `CCc1c(C)nc(N)nc1N1N=C1SCC(N)=O`, the inhibition was -3%.
Regarding `COc1ccc(CC2c3cc(OC)c(OC)cc3CCN2C)cc1O` (centres undefined), the inhibition was -2.1%.
With `Cc1cc(C=C2C(=O)N(C)C(=S)N(C)C2=O)c(C)n1C1CCCC1`, the inhibition was 6%.
For the molecule `O=c1c2ccccc2nc(-c2cccs2)n1-c1ccccc1`, the inhibition is -8.6%.
As for `CN(C)C(=O)Oc1c(Cl)cc(Cl)c2cccnc12`, the inhibition is 8.2%.
In the case of `CCCCCCOc1ccc(CN2CCN(CCO)CC2)cc1` it was -11.3%.
With `C[C@]12CC[C@@H]3c4ccc(O)c(O)c4CC[C@H]3[C@@H]1CC[C@@H]2O`, the inhibition was 75.9% (active).
For the molecule `CCc1ccc(N2C(=O)NC(=O)C(CCc3ccncc3)(CCc3ccncc3)C2=O)cc1`, the inhibition was 4.9%.
With `O=C(O)CCn1cc(C=C2C(=O)NC(=S)NC2=O)c(-c2cc3ccccc3oc2=O)n1`, the inhibition is -33.9%.
In the case of `CCN1C(=O)C(=Cc2cc(C)n(C3CC3)c2C)C(=O)N(CC)C1=S`, the inhibition was 63.8% (active).
In the case of `Cc1ccc(NP(=O)(c2ccccc2)c2nc3ccccc3s2)cc1` (centres undefined), the inhibition is 80.5% (active).
For the molecule `Cc1ccsc1C(=O)C1CCCN(Cc2cnn(C)c2)C1` (centres undefined), the inhibition is 9.3%.
With `COC(=O)N(c1ccccc1)P1(=S)OCCO1`, the inhibition is 24.3%.
As for `Cn1c(O)c(C=NC2CCCCCC2)c(=O)[nH]c1=S`, the inhibition was 6.6%.
For the molecule `Cc1cc(C=C2C(=O)N(C)C(=S)N(C)C2=O)c(C)n1C1CCCCC1`, the inhibition is -12.8%.
`CC1=CC(=O)NP(=O)(Oc2ccc3ccccc3c2)N1` (centres undefined): the inhibition was 78.5% (active).
On to `O=c1[nH]c(=O)n(-c2cccc(Cl)c2)c(O)c1C=NCCCN1CCOCC1`, for which the inhibition is 4.5%.
In the case of `COC(=O)N(c1ccc(OC)cc1)P1(=S)OCCC(C)O1` (centres undefined), the inhibition is 62.3% (active).
For `CC1C(c2cccs2)=[N+]([O-])C(C)(C(=O)c2cccs2)N1O` (centres undefined), the inhibition was -1.9%.
Regarding `CCCCNC(=O)c1c(N)n(CCCOC)c2nc3ccccc3nc12`, the inhibition is 41.1%.
For `O=C1c2ccccc2C(=O)N1Cc1nc2ccccc2c(=O)n1-c1ccccn1`, the inhibition was -3%.
Turning to `Cc1ccc2c(c1)=C/C(=C\c1c(O)[nH]c(=S)[nH]c1=O)C(=O)N=2`, the inhibition was 21.3%.
For the molecule `COc1ccc2[nH]c(C)c(CCN3CCC(=O)C(C)C3C)c2c1` (centres undefined), the inhibition was 13.4%.
`CCn1nc(/C=C/c2ccccc2)nc2c(=O)n(C)c(=O)nc1-2`: the inhibition is 39.7%.
As for `Cn1c(O)c(C(=O)c2ccccc2)c(=O)n(C)c1=O`, the inhibition is -12.2%.
`CCCCCn1c(N)c(C(=O)NCc2cccs2)c2nc3ccccc3nc21`: the inhibition is 51.9% (active).
For the molecule `Cc1ccccc1N1C(=O)NC(=O)/C(=C\c2ccc3c(c2)CCCN3Cc2ccccc2)C1=O`, the inhibition is -9%.
For `CN1CCc2nc(N)c(C#N)c(-c3ccccc3)c2C1`, the inhibition was 2.3%.
`Cc1c(C=O)c2ccccc2n1Cc1cccc(F)c1`: the inhibition is -20.1%.
As for `CCOC(=O)C1(CCc2ccccc2)CCN(Cc2cccc3cnccc23)CC1`, the inhibition is 24.8%.
Take `O=C1C2CCN(CC2)C1Cc1ccccc1O` (centres undefined): the inhibition is -6.7%.
Consider `Oc1ccc(/C=N/NP(=S)(c2ccccc2)c2ccccc2)cc1`, for which the inhibition was 14.9%.
In the case of `CCc1ccc(CN2CCN(Cc3ccc(SC)cc3)CC2)cc1` it was -14.5%.
As to `COc1cccc(N2CCN(Cc3cccc(Cl)c3)CC2)c1`, the inhibition is 9.6%.
In the case of `COCCCn1c(N)c(C(=O)NCCC(C)C)c2nc3ccccc3nc21` it was 37.9%.
Regarding `c1ccc(CCn2nnnc2CN2CCC(n3nnc4ccccc43)CC2)cc1`, the inhibition is -11.1%.
With `Cn1ccnc1P(=S)(c1nccn1C)c1nccn1C` the figure was -5%; with `COCCNP(=O)(c1ccccc1)c1nc2ccccc2s1` (centres undefined), 1.6%.
Consider `CC(C)CCn1c(N)c(C(=O)NCc2cccs2)c2nc3ccccc3nc21`, for which the inhibition is 24.5%.
For the molecule `Oc1ccc(CC2CC3CCN2CC3)cc1O` (centres undefined), the inhibition was 52.7% (active).
With `COc1ccc(C2=NCC(=O)N(CC(=O)NCc3ccco3)c3sc4c(c32)CCCC4)cc1`, the inhibition is 4.5%.
Consider `O=C(O)CCn1cc(C=C2C(=O)NC(=S)NC2=O)c(-c2cccc(Cl)c2)n1`, for which the inhibition was 64.1% (active).
With `O=C(C1CCCO1)N1CCC2(CC1)OCCO2` (centres undefined) the figure was 5.3%; with `COc1cccc(NP(=O)(Oc2ccc(Cl)cc2)Oc2ccc(Cl)cc2)c1`, 18.7%; with `COC(=O)c1ccccc1N=Cc1c(O)[nH]c(=S)[nH]c1=O`, -42.9%.
For `O=P(c1ccccc1)(c1nc2ccccc2s1)N1CCOCC1` (centres undefined), the inhibition is -5.8%.
Consider `O=C(Cc1ccccc1)OCCNC(=O)c1cccnc1`, for which the inhibition is -4%.
With `N#CCCn1cc(C=C2C(=O)NC(=O)NC2=O)c(-c2ccccc2)n1` the figure was -7.4%.
With `CC1CC(OP(O)(=S)c2ccc(N(C)C)cc2NC(=O)c2cccs2)CC(C)(C)C1` (centres undefined), the inhibition is 59.7% (active).
Consider `CCCCn1c(N)c(C(=O)NCCN2CCOCC2)c2nc3ccccc3nc21`, for which the inhibition is 17.1%.
In the case of `CN1CCN(c2c(N)c(=O)oc3ccccc23)CC1`, the inhibition is 0.6%.
In the case of `Cc1nc2cc(C(F)(F)F)ccc2n1C1CCN(Cc2nnnn2Cc2cccs2)CC1` it was 9.2%; in that of `O=c1[nH]c(=S)n(C2CC2)c(O)c1/C=N/Nc1ccccc1`, -61.8%.
On to `CC12CCC3C(CCC4C/C(=N/O)CCC43C)C1CCC2O` (centres undefined), for which the inhibition was 2.7%.
For the molecule `CCCCn1c(N)c(C(=O)NCc2cccs2)c2nc3ccccc3nc21`, the inhibition was 59.9% (active).
For `CCC(C)NC(=O)c1c(N)n(CCCOC)c2nc3ccccc3nc12` (centres undefined), the inhibition was 56% (active).
As for `CCn1nc(-c2cccs2)nc2c(=O)n(C)c(=O)nc1-2`, the inhibition is 6.3%.
For the molecule `CCCCn1c(NC(=O)c2ccco2)c(C(=O)OCC)c2nc3ccccc3nc21`, the inhibition is 55.8% (active).
For the molecule `CCCCCCn1c(N)c(C(=O)NCCN2CCOCC2)c2nc3ccccc3nc21`, the inhibition is 28.6%.
For the molecule `C=C1N2CCC(CC2)C1(O)c1ccc(C)c(C)c1` (centres undefined), the inhibition was -10.2%.
On to `O=C(O)CCn1cc(C=C2C(=O)NC(=S)NC2=O)c(-c2ccccc2)n1`, for which the inhibition is 55.5% (active).
Regarding `COCCOC(=O)c1c(N)n(Cc2ccccc2)c2nc3ccccc3nc12`, the inhibition was 14.3%.
With `O=C(O)CCn1cc(C=C2C(=O)NC(=O)NC2=O)c(-c2ccc(Br)cc2)n1` the figure was 5.8%; with `CCCCc1nc(N2CCNCC2)c(C#N)c2c1CSC(C)(C)C2`, 3.9%.
In the case of `CN(C)c1cccc2c(C#N)ccc(N(C)C)c12` it was 82% (active); in that of `COc1ccc(C(CC(=O)N2CCC3(CC2)OCCO3)NS(=O)(=O)c2ccc(OC)cc2)cc1` (centres undefined), 4.9%.
In the case of `O=C1NC(=O)C(CCc2ccncc2)(CCc2ccncc2)C(=O)N1CCc1ccc(F)cc1` it was -4.4%; in that of `CC(=O)N(C1=NCCCS1)c1ccccc1Cl`, -4.6%.
As to `Cc1cccc2c1=NC(=O)/C(=C/c1c(O)[nH]c(=O)[nH]c1=O)C=2`, the inhibition was -7.2%.
As for `Cc1nc2c(=O)n(C)c(=O)nc-2n(C)n1`, the inhibition was 73.6% (active).
Turning to `CCOC(=O)c1c(N)n(CCCOC(=O)c2ccco2)c2nc3ccccc3nc12`, the inhibition was 6%.
Regarding `O=C1CC(=O)N(c2cccc(Cl)c2)C(=O)N1`, the inhibition is 0.2%.
With `O=C(N/N=C/c1c(O)n(C2CC2)c(=S)[nH]c1=O)c1ccccc1O` the figure was 60.8% (active); with `O=c1c(/C=N/N2CCOCC2)c(O)n(-c2ccccc2)c(=S)n1-c1ccccc1`, 4.6%.
Take `CC(C)(C)c1ccc(S(=O)(=O)N2CC3CC(C2)c2cccc(=O)n2C3)cc1` (centres undefined): the inhibition is -3.5%.
With `CCCCCn1c(N)c(C(=O)NCCN2CCOCC2)c2nc3ccccc3nc21` the figure was 25.4%; with `COc1ccc(P2(=O)Nc3ccccc3N2)cc1`, 16.8%.
For `CCCCC(=O)N/N=C/c1c(O)n(C2CC2)c(=S)[nH]c1=O`, the inhibition is 20.6%.
With `CCCCn1c(NC(=O)c2ccc(Br)o2)c(C(=O)OCC)c2nc3ccccc3nc21` the figure was 22.2%; with `CCOC(=O)N(c1ccccc1)P1(=S)OCC(C)O1` (centres undefined), -1.5%; with `Cc1ccccc1C(=O)NC(Oc1ccccc1)C(Cl)(Cl)Cl` (centres undefined), 6.5%.
Turning to `CC(=O)Nc1ccccc1OC(=O)N(C)C`, the inhibition was 7.3%.
In the case of `COc1cccc(N2C(=O)NC(=O)C3(Cc4cc(C)ccc4N(C)C3)C2=O)c1` (centres undefined), the inhibition was -37%.
Take `O=C(C1CC(c2ccc(F)cc2)=NO1)N1CCC2(CC1)OCCO2` (centres undefined): the inhibition was -5.3%.
As to `Cc1cc(=O)[nH]c(SCc2nc3ccccc3c(=O)n2-c2ccccc2C)n1`, the inhibition was 0.9%.
Regarding `CN(C)CCCN=Cc1c(O)n(CCc2ccccc2)c(=O)[nH]c1=O`, the inhibition was -1.1%.
In the case of `CCn1nc(-c2ccccc2)nc2c(=O)n(C)c(=O)nc1-2` it was -4.4%; in that of `Oc1ccccc1/C=N/NP(=S)(c1ccccc1)c1ccccc1`, 6.9%; in that of `CCOP(=O)(C#CC(C)(C)C)C(C)(O)c1ccccc1` (centres undefined), 3.1%.
On to `Cn1ncnc2c(=O)n(C)c(=O)nc1-2`, for which the inhibition was 74.8% (active).
For `CC12CCC(=O)C=C1CCC1C2CCC2(C)C(O)CCC12` (centres undefined), the inhibition was -6.1%.
With `CCOC(=O)C1C(=O)N(C)C2(C)CC1c1cc(OC)ccc1O2` (centres undefined) the figure was -7%.
